Results as given in PubChem BioAssay (Tox21).
Inconclusive results are not listed. The source made the active and inactive calls. Calls come from the whole dose curve; as a rule, active = well fitted curve in the direction sought with a large enough effect in the repeat runs; inconclusive = weak or mixed curves; inactive = no such curve, though single readings can be large; an effect the other way counts as inactive or inconclusive.

Key:
[1] = qHTS RealTime-Glo MT Cell Viability Assay in HepG2 cells - 40 hour (AID 1224870); note: nearly all actives have a fitted effect of over 50% in size
Method in brief: (§1)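 HepG2 cells (600/well) mixed with RealTime-Glo MT reagent, settled 5 h at 37 C/5% CO2 before compound addition. Nonlytic NanoLuc luminescence from viable-cell prosubstrate reduction read repeatedly during 40 h treatment at 37 C.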

[2] = A CellTox Green Cytotoxicity Assay to monitor cytotoxicity in HEK293 cells - 40 hour (AID 1224871); note: nearly all actives have a fitted effect of over 45% in size
Method in brief: (§2)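 Each value comes from one timepoint of a single continuous run in which HEK293 cells with CellTox Green were exposed to compound for up to 40 h at 37 C, dye fluorescence rising with cell death.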

[3] = qHTS RealTime-Glo MT Cell Viability Assay in HEK293 cells - 16 hour (AID 1224872); note: top concentration of the series differs between compounds; nearly all actives have a fitted effect of over 50% in size
Method in brief: (§3)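 Assay medium contained NanoLuc luciferase plus cell-permeant prosubstrate, added with HEK293 cells at 600 cells/well. After 5 h at 37 C/5% CO2 compounds were added; plates stayed at 37 C for 40 h with serial luminescence reads.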

[4] = qHTS RealTime-Glo MT Cell Viability Assay in HepG2 cells - 8 hour (AID 1224873); note: nearly all actives have a fitted effect of over 55% in size
Method in brief: as §1

[5] = qHTS RealTime-Glo MT Cell Viability Assay in HEK293 cells - 40 hour (AID 1224874); conditions: RealTime-Glo luminescence; max response: hits give low values; note: nearly all actives have a fitted effect of over 50% in size
Method in brief: (§4)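 qHTS format; HEK293 cells with NanoLuc/prosubstrate reagent, 37 C/5% CO2 for 5 h pre-dosing; compounds 23 nL in DMSO; luminescence at each time point reflects viable cells.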

[6] = A CellTox Green Cytotoxicity Assay to monitor cytotoxicity in HEK293 cells - 24 hour (AID 1224875); note: series mostly up to about 77 µM; nearly all actives have a fitted effect of over 45% in size
Method in brief: as §2

[7] = A CellTox Green Cytotoxicity Assay to monitor cytotoxicity in HepG2 cells - 16 hour (AID 1224876); note: nearly all actives have a fitted effect of over 45% in size
Method in brief: (§5)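 Continuous culture of HepG2 cells with a membrane-impermeant DNA dye; rising fluorescence marks dead cells. Compound exposure lasted up to 40 h at 37 C, with reads every 8 h from 0 h.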

[8] = qHTS RealTime-Glo MT Cell Viability Assay in HepG2 cells - 32 hour (AID 1224877); note: nearly all actives have a fitted effect of over 55% in size
Method in brief: (§6)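 qHTS, HepG2, 600 cells/well, RealTime-Glo (NanoLuc + prosubstrate) added with cells; 5 h preincubation; DMSO compound addition; 37 C; luminescence at 0/8/16/24/32/40 h.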

[9] = A CellTox Green Cytotoxicity Assay to monitor cytotoxicity in HepG2 cells - 24 hour (AID 1224878); note: nearly all actives have a fitted effect of over 45% in size
Method in brief: as §5

[10] = A CellTox Green Cytotoxicity Assay to monitor cytotoxicity in HepG2 cells - 40 hour (AID 1224879); note: nearly all actives have a fitted effect of over 40% in size
Method in brief: as §5

[11] = qHTS RealTime-Glo MT Cell Viability Assay in HEK293 cells - 0 hour (AID 1224880)
Method in brief: as §4

[12] = A CellTox Green Cytotoxicity Assay to monitor cytotoxicity in HEK293 cells - 32 hour (AID 1224881); note: nearly all actives have a fitted effect of over 40% in size
Method in brief: as §2

[13] = A CellTox Green Cytotoxicity Assay to monitor cytotoxicity in HepG2 cells - 0 hour (AID 1224882); note: nearly all actives have a fitted effect of over 35% in size
Method in brief: as §5

[14] = A CellTox Green Cytotoxicity Assay to monitor cytotoxicity in HepG2 cells - 32 hour (AID 1224883); note: nearly all actives have a fitted effect of over 50% in size
Method in brief: as §5

[15] = A CellTox Green Cytotoxicity Assay to monitor cytotoxicity in HEK293 cells - 8 hour (AID 1224884); note: nearly all actives have a fitted effect of over 35% in size
Method in brief: as §2

[16] = qHTS RealTime-Glo MT Cell Viability Assay in HepG2 cells - 16 hour (AID 1224885); note: nearly all actives have a fitted effect of over 50% in size
Method in brief: as §6

[17] = qHTS RealTime-Glo MT Cell Viability Assay in HEK293 cells - 24 hour (AID 1224886)
Method in brief: as §3

[18] = A CellTox Green Cytotoxicity Assay to monitor cytotoxicity in HEK293 cells - 16 hour (AID 1224888); note: nearly all actives have a fitted effect of over 35% in size
Method in brief: as §2

[19] = qHTS RealTime-Glo MT Cell Viability Assay in HEK293 cells - 8 hour (AID 1224887)
Method in brief: as §4

[20] = qHTS RealTime-Glo MT Cell Viability Assay in HepG2 cells - 0 hour (AID 1224889); note: nearly all actives have a fitted effect of over 50% in size
Method in brief: as §6
% is set by controls: 0 for no effect and ±100 for the full control effect.

CCOC(=O)OCC
inactive: Potency [1] | Potency [2] | Potency [3] | Potency [4] | max response [5] 7.38% | Potency [6] | Potency [7] | Potency [8] | Potency [9] | Potency [10] | Potency [11] | Potency [12] | Potency [13] | Potency [14] | Potency [15] | Potency [16] | Potency [17] | Potency [18]

CC#N
inactive: Potency [1] | Potency [2] | Potency [3] | Potency [4] | max response [5] 1.57% | Potency [6] | Potency [7] | Potency [8] | Potency [9] | Potency [10] | Potency [11] | Potency [12] | Potency [13] | Potency [14] | Potency [15] | Potency [16] | Potency [17] | Potency [18]

C=CCCCCCCCCCCCCCCCC
inactive: activity change, negative = cytotoxic [1] 26.4% [at 6.97 µM] | cytotoxicity increase [2] -6.74% [at 6.97 µM] | activity change, negative = cytotoxicity [3] -3.07% [at 6.97 µM] | viability change, negative = cytotoxic [4] -17.7% [at 6.97 µM] | max response [5] -5.15% | activity change [6] -1.9% [at 6.97 µM, hits give high values] | cytotoxicity increase [7] -18.8% [at 6.97 µM] | activity change, negative = cytotoxic [8] 7.54% [at 6.97 µM] | cytotoxicity [9] -19.1% [at 6.97 µM] | cytotoxicity increase [10] -20.6% [at 6.97 µM] | activity change, negative = cytotoxicity [11] -0.1% [at 6.97 µM] | cytotoxicity increase [12] -2.25% [at 6.97 µM] | cytotoxicity increase [14] -20.4% [at 6.97 µM] | activity change, negative = cytotoxic [16] -8.12% [at 6.97 µM] | activity change, negative = cytotoxicity [17] -6.06% [at 6.97 µM] | activity change, negative = cytotoxicity [19] -0.881% [at 6.97 µM] | activity change [18] -0.39% [at 6.97 µM, hits give high values] | activity change, negative = cytotoxicity [20] -21.4% [at 6.97 µM]

C[Si]1(C)O[Si](C)(C)O[Si](C)(C)O1
inactive: Potency [1] | Potency [2] | Potency [3] | Potency [4] | max response [5] 0.932% | Potency [6] | Potency [7] | Potency [8] | Potency [9] | Potency [10] | Potency [11] | Potency [12] | Potency [14] | Potency [15] | Potency [16] | Potency [17] | Potency [19] | Potency [18] | Potency [20]

CC1CN(c2cc3c(cc2F)c(=O)c(C(=O)O)cn3-c2ccc(F)cc2F)CCN1 (stereo not given)
inactive: activity change, negative = cytotoxic [1] 3.59% [at 6.97 µM] | cytotoxicity increase [2] -7.27% [at 6.97 µM] | activity change, negative = cytotoxicity [3] 6.7% [at 6.97 µM] | viability change, negative = cytotoxic [4] 1.58% [at 6.97 µM] | max response [5] 2.82% | activity change [6] -1.61% [at 6.97 µM, hits give high values] | cytotoxicity increase [7] 0.798% [at 6.97 µM] | activity change, negative = cytotoxic [8] 0.449% [at 6.97 µM] | cytotoxicity [9] -0.333% [at 6.97 µM] | cytotoxicity increase [10] 1.74% [at 6.97 µM] | activity change, negative = cytotoxicity [11] 15.1% [at 6.97 µM] | cytotoxicity increase [12] -2.92% [at 6.97 µM] | cytotoxicity [13] 5.97% [at 6.97 µM] | cytotoxicity increase [14] 0.181% [at 6.97 µM] | activity change, negative = cytotoxic [16] 2.01% [at 6.97 µM] | activity change, negative = cytotoxicity [17] 6.23% [at 6.97 µM] | activity change, negative = cytotoxicity [19] 7.56% [at 6.97 µM] | activity change [18] -0.883% [at 6.97 µM, hits give high values] | activity change, negative = cytotoxicity [20] -3.32% [at 6.97 µM]

CC(=O)CC(c1ccc([N+](=O)[O-])cc1)c1c(O)c2ccccc2oc1=O (stereo not given)
inactive: Potency [1] | Potency [2] | Potency [3] | Potency [4] | max response [5] -4.65% | Potency [6] | Potency [7] | Potency [8] | Potency [9] | Potency [10] | Potency [12] | Potency [14] | Potency [15] | Potency [16] | Potency [17] | Potency [19] | Potency [18] | Potency [20]

CC(C)CCCCCCOC(=O)CCCCC(=O)OCCCCCCC(C)C
inactive: Potency [1] | Potency [2] | Potency [3] | Potency [4] | max response [5] 0.314% | Potency [6] | Potency [7] | Potency [8] | Potency [9] | Potency [10] | Potency [11] | Potency [13] | Potency [14] | Potency [15] | Potency [16] | Potency [17] | Potency [18]

O=Cc1c(Cl)cccc1Cl
inactive: Potency [1] | Potency [2] | Potency [3] | Potency [4] | max response [5] -15.3% | Potency [6] | Potency [7] | Potency [8] | Potency [9] | Potency [10] | Potency [11] | Potency [12] | Potency [13] | Potency [14] | Potency [15] | Potency [16] | Potency [19] | Potency [18] | Potency [20]

Fc1c(F)c(F)c(Br)c(F)c1F
inactive: Potency [1] | Potency [2] | Potency [3] | Potency [4] | max response [5] 0.266% | Potency [6] | Potency [7] | Potency [8] | Potency [9] | Potency [10] | Potency [11] | Potency [12] | Potency [13] | Potency [14] | Potency [16] | Potency [17] | Potency [19] | Potency [18] | Potency [20]

CC(=O)N(c1onc(C)c1C)S(=O)(=O)c1ccc(N)cc1
inactive: Potency [1] | Potency [2] | Potency [3] | Potency [4] | max response [5] 4.86% | Potency [6] | Potency [7] | Potency [8] | Potency [9] | Potency [10] | Potency [11] | Potency [12] | Potency [13] | Potency [14] | Potency [15] | Potency [16] | Potency [17] | Potency [18] | Potency [20]

O=C(O)Cc1ccc(-c2ccccc2)cc1
inactive: Potency [1] | Potency [2] | Potency [3] | Potency [4] | max response [5] 10.5% | Potency [6] | Potency [7] | Potency [8] | Potency [9] | Potency [10] | Potency [11] | Potency [12] | Potency [13] | Potency [14] | Potency [16] | Potency [17] | Potency [19] | Potency [18] | Potency [20]

CCCCCC=CCC=CCCCCCCCC(=O)OCC
inactive: Potency [1] | Potency [2] | Potency [3] | Potency [4] | max response [5] -1.44% | Potency [6] | Potency [7] | Potency [8] | Potency [9] | Potency [10] | Potency [12] | Potency [13] | Potency [14] | Potency [15] | Potency [16] | Potency [17] | Potency [19] | Potency [18]

CCC1(C)CC(=O)NC1=O (stereo not given)
inactive: Potency [1] | Potency [2] | Potency [3] | Potency [4] | max response [5] 1.67% | Potency [6] | Potency [7] | Potency [8] | Potency [9] | Potency [10] | Potency [11] | Potency [12] | Potency [13] | Potency [14] | Potency [15] | Potency [16] | Potency [17] | Potency [18] | Potency [20]
